PubChem BioAssay AID504329 (Southern Research Specialized Biocontainment Screening …, 2011)
The whole screen tested about 340,000 compounds, of which about 1,000 (0.29%) were called active. These entries were drawn from the full list. Potency and affinity values are given separately. Values without a mark were called inactive. No stated cut-off is given here; in the data, inconclusive means inhibition above about 27% without an active follow-up result; inactive means below that.

Test: NS1A inhibition, H1N1 influenza, cell based functional assay (AID 504329)
Conditions: percent inhibition, at 12.5 µM, active compounds read high
Work on `Cc1ccccc1-c1n[nH]c(=S)n1/N=C/C=C/c1ccco1` yielded an inhibition of -17.6%. In the case of `CNC(=O)Cn1nc(-c2ccc(C)c(S(=O)(=O)N(C)C)c2)c2ccccc2c1=O`, the inhibition is reported as -13.6%. `COc1ccccc1NC1=C(N2CCCCC2)C(=O)c2ccccc2C1=O` showed an inhibition of -0.23%. `CC(=O)N(C)C1=C(N2CCOCC2)C(=O)c2ccccc2C1=O` showed an inhibition of 1.43%. With `O=C1C(Nc2ccccc2)=C(N2CCCCC2)C(=O)c2ccccc21` the inhibition was 15.3%. Work on `CC(=O)N(C1=C(N2CCOCC2)C(=O)c2ccccc2C1=O)c1ccc(C(=O)O)cc1` yielded an inhibition of 0.48%. For `O=C(Nc1ccc(OC(F)F)cc1)c1cc(S(=O)(=O)N2CCOCC2)ccc1F`, the inhibition was -7.89%. `COCc1c(C(=O)OCC(=O)N(C)C2CCS(=O)(=O)C2)oc2ccccc12` (configuration not stated) gave an inhibition of -9.04%. `Cc1ccccc1NC(NC(=O)c1cccnc1)C(Cl)(Cl)Cl` (configuration not stated) gave an inhibition of -5.69%. `Cc1ccc(S(=O)(=O)Nc2ccc(N=Nc3ccc(O)cc3)cc2)cc1` showed an inhibition of 4.71%. Compound `Cc1ccc(S(=O)(=O)/N=C2\C=C(NS(=O)(=O)c3ccccc3)C(=O)c3ccccc32)cc1` has an inhibition of 8.43%. Work on `COCCC(=O)N1CCC(Oc2ccc(C(=O)NC3CCOC(C)(C)C3)cc2)CC1` (configuration not stated) yielded an inhibition of 5.89%. With `O=C1C(=O)c2ccc(-c3ccccc3)cc2-c2ccccc21` the inhibition was -3.6%. With `O=C1C(=O)c2ccccc2-c2ccccc21` the inhibition was 5.48%. For `CC1CCN(CCCNC(=O)c2cc3c(s2)-c2ccccc2OC3)CC1`, the inhibition was -6.94%. Work on `Cc1c(Cl)cccc1NC(=O)CC1Oc2ccccc2NC1=O` (configuration not stated) yielded an inhibition of -22.6%. With `COc1cc(/C=N/NC(=S)Nc2cccnc2)cc(OC)c1OC` the inhibition was -1.86%. Work on `COc1cccc(/C=N/NC(=S)Nc2cccc(S(=O)(=O)N(C)C)c2)c1` yielded an inhibition of -0.6%. In the case of `Fc1ccc(/C=N/NC(=S)Nc2cccnc2)cc1F`, the inhibition is reported as 5.25%. With `S=C(N/N=C/c1ccc2ncccc2c1)Nc1cccnc1` the inhibition was -1.92%. In the case of `Fc1cccc(F)c1/C=N/NC(=S)Nc1cccnc1`, the inhibition is reported as 4.25%. `Fc1ccc(/C=N/NC(=S)Nc2cccnc2)cc1` gave an inhibition of -6.6%. Work on `CN(C)S(=O)(=O)c1cccc(NC(=S)N/N=C/c2cc(Br)ccc2O)c1` yielded an inhibition of -4.31%. In the case of `Oc1ccc(/C=N/NC(=S)Nc2cccnc2)cc1O`, the inhibition is reported as -4.43%. With `O=S(=O)(c1ccccc1)N1CCN(C2CCCCCCC2)CC1` the inhibition was -3.77%. `CCCn1c(=O)c(C(=O)NCc2ccc3c(c2)OCO3)c(O)c2ccccc21` gave an inhibition of -2.14%. `COc1ccc2oc(C(=O)OCC(=O)N3CC(C)CC(C)C3)c(C)c2c1` (configuration not stated) showed an inhibition of -0.35%. With `CSCCC(NC(=O)c1ccccc1)C(=O)NC1CCCC1` (configuration not stated) the inhibition was 1.8%. For `COC(=O)c1ccc2c(c1)C(=O)/C(=C/c1ccc(C)cc1)O2`, the inhibition was 0.65%. With `CC1(C)Cc2c(cnn2-c2ccccc2)C(NC(=O)CCCn2cncn2)C1` (configuration not stated) the inhibition was 4.41%. Work on `Cc1ccccc1CN1CCC(n2nccc2NC(=O)CCCc2ccccc2)CC1` yielded an inhibition of -1.87%. In the case of `O=C(NCc1cnn(-c2ccccc2)c1)C1CCC(=O)N(C2CC2)C1` (configuration not stated), the inhibition is reported as -1.14%. Compound `CC(C)C(NC(=O)C(NC(=O)C1OC2OC(C)(C)OC2C2OC(C)(C)OC12)C(C)C)C(=O)O` (configuration not stated) has an inhibition of 4.15%. In the case of `COc1ccccc1/C=N/NC(=S)Nc1cccnc1`, the inhibition is reported as 2.47%. Compound `Oc1ccc(/C=N/NC(=S)Nc2cccnc2)cc1` has an inhibition of -2.94%. With `COc1cccc(/C=N/NC(=S)Nc2cccnc2)c1` the inhibition was 8.47%. `Fc1c(F)c(F)c(/C=N/NC(=S)Nc2cccnc2)c(F)c1F` showed an inhibition of 4.9%. With `COC(=O)c1cc(OC)c(OC)cc1NC(=O)C(C)Sc1ccc(C)cc1` (configuration not stated) the inhibition was -9.85%. In the case of `CC1(C)C2CC=C(CN3CCC(O)CC3)C1C2` (configuration not stated), the inhibition is reported as 4.73%. Work on `O=C(Nc1ccc(Cl)cc1)Nc1ccccn1` yielded an inhibition of -13.9%. Work on `COc1ccc(CNC(=O)Cn2nc(C(F)(F)F)c(Br)c2C)cc1` yielded an inhibition of -1.07%. `Nc1ccc(NC(=S)Nc2ccccc2)cc1` gave an inhibition of 8.73%. `CC(C)(C)c1ccc(C(=O)NCCCNC(=O)c2ccccn2)cc1` gave an inhibition of 0.93%. Work on `C/C(=N\NC(=O)c1ccc(Cl)cc1)c1ccccn1` yielded an inhibition of -5.53%. With `O=C(NCCNC(=O)c1ccccn1)c1ccc(F)cc1` the inhibition was 4.55%. For `CCOc1ccc(OCc2ccc(C(=O)N/N=C(\C)c3ccccn3)cc2)cc1`, the inhibition was -8.32%. `CSc1ccc(CN(C)C(=O)c2cc(Cl)c3c(c2)OCCO3)cc1` showed an inhibition of 0.05%. For `Cc1ccc(C)c(S(=O)(=O)N2CCN(C(=O)CCNS(=O)(=O)c3ccc(C)c(C)c3)CC2)c1`, the inhibition was 5.37%. For `Cc1ccc2nc(-c3cccc(S(=O)(=O)N4CCCC4)c3)cn2c1`, the inhibition was -1.58%. Compound `COc1ccc(C(=O)NCCc2c[nH]c3ccccc23)cc1S(=O)(=O)N1CCCCC1C` (configuration not stated) has an inhibition of -1.05%. For `Cc1c(-c2ccccc2)nc2ccccc2c1C(=O)Nc1ccncc1`, the inhibition was -4.14%. `CC(C)=CCC[C@](C)(O[C@@H]1O[C@H](CO[C@@H]2OC[C@H](O[C@@H]3OC[C@@H](O)[C@H](O)[C@H]3O)[C@H](O)[C@H]2O)[C@@H](O)[C@H](O)[C@H]1O)C1CC[C@]2(C)C1[C@H](O)CC1[C@@]3(C)CC[C@H](O)C(C)(C)C3[C@@H](O)C[C@]12C` (some centres not stated) gave an inhibition of -10.2%. `CC(=O)N1CCN(c2ccc(NCc3ccc(-c4cccc(Cl)c4)o3)cc2)CC1` showed an inhibition of 23.9%. `CC(=O)N1CCN(c2ccc(NCc3ccc(Br)o3)cc2)CC1` gave an inhibition of 6.1%. `C=CCn1c(CC(=O)Nc2ccc(C)cc2C)nnc1SCC(=O)N1CCOCC1` showed an inhibition of -7.34%. `C/C(=C\c1ccccc1)CN1CCN(c2cccc(Cl)c2)CC1` showed an inhibition of -1.4%. For `Cc1ncc(N=Nc2ccc(F)cc2)c(-c2ccc(Cl)cc2)n1`, the inhibition was 10.6%. Work on `COc1ccc(N=Nc2nc(-c3ccccc3)c(-c3ccccc3)[nH]2)cc1` yielded an inhibition of 13.8%. For `Cc1ncc(N=Nc2ccccc2)c(-c2ccccc2)n1`, the inhibition was 23.1%. Compound `COc1ccc(-c2nc(C)ncc2N=Nc2ccccc2)cc1` has an inhibition of 24.1%. Compound `CSC1=N/C(=C/c2ccc(-n3cncn3)cc2)C(=O)N1` has an inhibition of 18.2%. With `C/C(=N/O)c1ccccn1` the inhibition was 1.41%. Compound `CC(=NNC(=S)N1CC2CCC(CC2)C1)c1cccc(C)n1` has an inhibition of 23.1%. With `CC(=NNC(=S)N1CCCCCC1)c1cccc2cccnc12` the inhibition was 25.3%. Compound `CC(=NNC(=S)N1CCN(c2ccccn2)CC1)c1ccccn1` has an inhibition of 15.8%. With `S=C(Nc1ccc2nc(-c3ccccn3)c(-c3ccccn3)nc2c1)N1CCCCC1` the inhibition was -3.09%. Work on `CSC(=S)N/N=C(\C)c1ccc(Br)cc1` yielded an inhibition of -6.45%. For `CSC(=S)N/N=C(\C)c1ccccc1`, the inhibition was -5.26%. In the case of `Cc1cccc(C(=S)N2CCOCC2)n1`, the inhibition is reported as -4.89%. `O=C(CN1C(=O)c2ccc([N+](=O)[O-])cc2C1=O)Nc1ccccc1N1CCCC1` gave an inhibition of -7.2%. In the case of `Cc1ccsc1/C=N/Nc1nc(=O)[nH]nc1C`, the inhibition is reported as 12%. `O=[N+]([O-])c1cc([N+](=O)[O-])c(Oc2ccc(Br)cc2Br)cc1NN1CCCCC1` gave an inhibition of -0.23%. `NCCCC[C@H](N)c1nnc([C@H](CCC(=O)O)NC(=O)C2CCNCC2)o1` gave an inhibition of 11.3%. Work on `C[C@H]1CN([C@@H](C)CO)C(=O)c2cccc(NC(=O)c3ccncc3)c2O[C@H]1CN(C)C(=O)Nc1ccccc1` yielded an inhibition of -10.3%. `S=C(NCc1ccccc1)N1CCN(C2CCCCC2)CC1` gave an inhibition of -12%. `S=C(Nc1ccccc1)N1CCN(C2CCCCC2)CC1` gave an inhibition of 11.4%. With `C/C(=N\NC(=O)C1CCCN(S(=O)(=O)c2ccccc2)C1)c1ccncc1` (configuration not stated) the inhibition was -23.8%. `C/C(=N\NC(=O)C1CCCN(S(=O)(=O)c2ccccc2)C1)c1cccnc1` (configuration not stated) showed an inhibition of -20.5%. Work on `CC(=O)C1=C(O)C(=O)N(CCC(=O)O)C1c1ccccc1[N+](=O)[O-]` (configuration not stated) yielded an inhibition of -13.3%. In the case of `Cc1ccccc1Nc1ccc(S(=O)(=O)N2CCOCC2)cc1[N+](=O)[O-]`, the inhibition is reported as 12.2%. With `Cc1ccc(Nc2ccc(S(=O)(=O)N3CCOCC3)cc2[N+](=O)[O-])c(C)c1` the inhibition was 11.1%. Compound `COc1ccc(C(=O)NCCc2nnc3ccc(SCC(=O)Nc4ccccc4)nn23)cc1` has an inhibition of -20%. Work on `Cc1ccc(OCC(=O)N2CCC(N3CC(C)CC(C)C3)CC2)cc1` (configuration not stated) yielded an inhibition of 17%. Compound `O=C(O)COc1ccc(S(=O)(=O)NCCc2ccccc2)cc1` has an inhibition of -12%. In the case of `c1ccc(Nc2ccccn2)nc1`, the inhibition is reported as -3.53%. In the case of `Oc1ccccc1Nc1ccccn1`, the inhibition is reported as -5.39%. In the case of `O=C(O)c1ccccc1C(=O)c1ccc(F)c(F)c1`, the inhibition is reported as 3.3%. Work on `O=C(NCCCNC(=O)c1cccnc1)c1ccc(Cl)cc1` yielded an inhibition of -0.27%. In the case of `Cc1cccc(C)c1NC(=O)C(NC(=O)CN1C(=O)c2ccccc2C1=O)c1ccccc1` (configuration not stated), the inhibition is reported as -3.98%. Compound `Cc1cc(Cl)ccc1OCC(=O)O` has an inhibition of -1.09%. In the case of `C=C(CC)C(=O)c1ccc(OCC(=O)O)c(Cl)c1Cl`, the inhibition is reported as 0.79%. `O=C(COC(=O)COc1ccc(Cl)cc1Cl)NC1CC1` gave an inhibition of 0.21%. With `CN(CC(=O)Nc1ccccc1C(=O)NC1CC1)Cc1ccc(N(C)C)cc1` the inhibition was 0.15%. With `Nc1c(Br)cc(Br)c2c1C(=O)c1c(cccc1S(=O)(=O)O)C2=O` the inhibition was 5.84%. `Nc1ccc(NC(=O)c2ccccc2)c2c1C(=O)c1ccccc1C2=O` gave an inhibition of 24.3%. For `O=C(Nc1ccc2c(c1)C(=O)c1ccccc1-2)c1ccccc1`, the inhibition was -5.09%. Compound `Cc1cc(C)c(NC(=O)COC(=O)c2cccc3c2C(=O)c2ccccc2C3=O)c(C)c1` has an inhibition of 3.94%.
